# Results reported in paper PMC6792352, “Limited Chemical Structural Diversity Found to Modulate Thyroid Hormone Receptor in the Tox21 Chemical Library” (Environmental Health Perspectives, 2019).
# Counter-ions that a name gives are not always drawn.
# System: thyroid hormone receptor (endogenous TRα and TRβ)
# Parameters: species or system GH3-TRE-Luc (rat pituitary); GH3-TRE-Luc luciferase reporter, antagonist mode against 1 nM T3, loss of signal, qHTS
# Conditions: read-out: Average AC50 (uM) GH3-TRE-Antag, antagonist mode, 1 nM T3, no GH3 cytotoxicity hit
row,Compound,AC50 [µM]
1,COC(=O)[C@H](c1ccccc1Cl)N1CCc2sccc2C1 [Clopidogrel hydrogen sulfate],45.8
2,Cc1ccc(/C=N/n2c(-c3ccccc3)csc2=S)cc1 [Fezatione],20.5
3,CCO/N=C(\CC)C1=C(O)CC(c2c(C)cc(C)cc2C)CC1=O (stereo not shown) [Tralkoxydim],> 90
4,COc1cc([C@@H]2c3cc4c(cc3[C@@H](O[C@@H]3O[C@@H]5CO[C@@H](C)O[C@H]5[C@H](O)[C@H]3O)[C@H]3COC(=O)[C@H]23)OCO4)cc(OC)c1OP(=O)(O)O [Etoposide phosphate],21
5,"CC(=O)OC(c1ccccc1)C(Cl)(Cl)Cl (stereo not shown) [2,2,2-Trichloro-1-phenylethyl acetate]",55.4
6,COC(=O)NC(=S)Nc1ccccc1NC(=S)NC(=O)OC [Thiophanate-methyl],78.1
7,Cc1ccc2nc(N)[nH]c(=O)c2c1Sc1ccncc1 [Nolatrexed dihydrochloride],4.76
8,"CNC(=O)Nc1ccc(Cl)c(Cl)c1 [N-(3,4-Dichlorophenyl)-N'-methylurea]",48.2
9,C=C1C[C@@H]2[C@H](CC[C@]3(C)C(=O)CC[C@@H]23)[C@@]2(C)C=CC(=O)C=C12 [Exemestane],34.6
10,Nc1ccc2cc3ccccc3cc2c1 [2-Aminoanthracene],3.18
11,CC1(C)C(C=C(Cl)Cl)[C@@H]1C(=O)O[C@@H](C#N)c1ccc(F)c(Oc2ccccc2)c1 (stereo partly shown) [Cyfluthrin],39.9
12,CCOc1cc(N)c(Cl)cc1C(=O)NCC1CN(Cc2ccc(F)cc2)CCO1 (stereo not shown) [Mosapride citrate],43.4
13,CCCCCCCCCCCCCCn1cc[n+](C)c1 [1-Methyl-3-tetradecylimidazolium hexafluorophosphate],68.5
14,CCCOc1ccc2nc(NC(=O)OC)sc2c1 [Tioxidazole],2.52
15,"CCCC1C(CC)=CC(CC)=CN1c1ccccc1 (stereo not shown) [3,5-Diethyl-1-phenyl-2-propyl-1,2-dihydropyridine]",53.9
16,"CC(C)CC(=O)C1C(=O)c2ccccc2C1=O [2-Isovaleryl-1,3-indanedione]",77.1
17,C#C[C@]1(O)CC[C@H]2[C@@H]3CCc4cc(OC)ccc4[C@H]3CC[C@@]21C [Mestranol],21.8
18,Nc1nc(N)c2nc(CNc3ccc(C(=O)N[C@@H](CCC(=O)O)C(=O)O)cc3)cnc2n1 [4-Aminofolic acid],25.2
19,COc1ccc(-n2nc(C(F)F)cc2-c2ccc([S+](C)[O-])cc2)cc1 (stereo not shown) [Difpas-pyrazole],70.2

row,Compound,AC50 [µM]
1,CC(C)c1c(CN(C)C(C)Cc2ccccc2)n(C)n(-c2ccccc2)c1=O (stereo not shown) [Famprofazone],13.1
2,CCN(Cc1c(F)cccc1Cl)c1c([N+](=O)[O-])cc(C(F)(F)F)cc1[N+](=O)[O-] [Flumetralin],39.8
3,CCCN(CC)CC1COC2(CCC(C(C)(C)C)CC2)O1 (stereo not shown) [Spiroxamine],66.6
4,COc1ccc(Nc2ccccc2)c(C)c1 [4-Methoxy-2-methyl-N-phenylaniline],52.5
5,NC(=O)N(O)[C@@H]1COc2cc(OCc3ccccc3)ccc21 [SB202235],85
6,Cc1ccc(/C(=C\CN2CCCC2)c2ccccn2)cc1 [Triprolidine],21.5
7,CC(C)C(C(=O)OC(C#N)c1cccc(Oc2ccccc2)c1)c1ccc(OC(F)F)cc1 (stereo not shown) [Flucythrinate],32.5
8,[H]/N=C(\N/C(=N/[H])Nc1ccc(Cl)cc1)NC(C)C [Proguanil hydrochloride],2.32
9,COC(=O)[C@H]1[C@H]2C[C@@H]3c4[nH]c5cc(OC)ccc5c4CCN3C[C@H]2C[C@@H](OC(=O)/C=C/c2cc(OC)c(OC)c(OC)c2)[C@@H]1OC [Rescinnamine],21
10,O=C(O)C1=NN(c2ccc(S(=O)(=O)O)cc2)C(=O)C1N=Nc1ccc(S(=O)(=O)O)cc1 (stereo not shown) [FD&C Yellow 5],6.01e-06
11,CC(C)c1cccc(C(C)C)c1O [Propofol],> 50
12,CCOc1ccc2nc3cc(N)ccc3c(N)c2c1 [Ethacridine lactate hydrate],40.1
13,C#Cc1cccc(Nc2ncnc3cc(OCCOC)c(OCCOC)cc23)c1 [Erlotinib],21.9
14,Cn1cc(C(=O)[C@@H]2CCc3nc[nH]c3C2)c2ccccc21 [Ramosetron hydrochloride],40.9
15,C[C@](N)(Cc1ccc(O)c(O)c1)C(=O)O [Methyldopa sesquihydrate],> 50
16,Cc1cc(C(C)(C)C)c(O)c(C)c1Cn1c(=O)n(Cc2c(C)cc(C(C)(C)C)c(O)c2C)c(=O)n(Cc2c(C)cc(C(C)(C)C)c(O)c2C)c1=O [Cyanox CY 1790],66.5
17,COc1ccc2c(c1OC)CN1CCc3cc4c(cc3[C@@H]1C2)OCO4 [Canadine],> 20
18,CC(C)=CCC/C(C)=C/C=C/C(C)=C/C=C/C(C)=C/C=C/C=C(C)/C=C/C=C(C)/C=C/C=C(\C)CCC=C(C)C [Lycopene],31.7
